Test results as given in publication PMC5540273 (PLoS ONE, 2017).

What was measured:
Details in all cases: concentration: 1 μM, replicates: in singlicate; n = 1
MAPKAPK5 = tested on: MAPKAPK5
MARK1 = tested on: MARK1
MARK2 = tested on: MARK2
MARK3 = tested on: MARK3
MARK4 = tested on: MARK4
MAST1 = tested on: MAST1
MEK1 = tested on: T1, MEK1
T1 construct: gene MAP2K1

MEK2 = tested on: T2, MEK2
T2 construct: gene MAP2K2

MEK3 = tested on: T3, MEK3
T3 construct: gene MAP2K3

MEK4 = tested on: T4, MEK4
T4 construct: gene MAP2K4
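Also: KINOMEscan kinase panel screen.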

| SMILES | %Inh (MAPKAPK5) [%] | %Inh (MARK1) [%] | %Inh (MARK2) [%] | %Inh (MARK3) [%] | %Inh (MARK4) [%] | %Inh (MAST1) [%] | %Inh (MEK1) [%] | %Inh (MEK2) [%] | %Inh (MEK3) [%] | %Inh (MEK4) [%] |
| --- | --- | --- | --- | --- | --- | --- | --- | --- | --- | --- |
| FC(F)(F)c1ccc(/C=C/c2cncnc2Nc2ccc3[nH]c(Cc4ccccc4)nc3c2)cc1 [GW709199] | 0 | 0 | 0 | 28 | 8 | 5 | 0 | 25 | 0 | 0 |
| Cn1cc(-c2ccc3c(c2)CCN3C(=O)Cc2cccc(F)c2)c2c(N)ncnc21 [GSK2603358] | 0 | 69 | 0 | 0 | 34 | 5 | 15 | 0 | 0 | 26 |
| O=C(Nc1cccc(-c2nn3ccccc3c2-c2ccnc(Nc3cccc(C(F)(F)F)c3)n2)c1)c1c(F)cccc1F [GSK292658] | 0 | 0 | 0 | 3 | 0 | 0 | 3 | 0 | 0 | 17 |
| COc1cc(Nc2nccc(-c3c(-c4cccc(NC(=O)c5c(F)cccc5F)c4)nn4ccccc34)n2)cc(OC)c1OC [GSK323521] | 3 | 6 | 0 | 51 | 17 | 0 | 4 | 0 | 0 | 41 |
| Cl.Cl.NCC(NC(=O)c1cc(-c2ccccc2)c(-c2ccnc3[nH]ccc23)s1)c1ccccc1 (centres unmarked) [GSK1321561] | 0 | 0 | 0 | 11 | 3 | 0 | 5 | 0 | 51 | 42 |
| O=C(O)C(F)(F)F.O=C(O)C(F)(F)F.O=c1[nH]ccc2nc(N[C@@H]3CCCNC3)nc(Nc3ccc(S(=O)(=O)N4CCOCC4)cc3)c12 [GSK2177277] | 61 | 95.3 | 98.2 | 90.5 | 97.1 | 27 | 96.6 | 91.6 | 99.4 | 99.4 |
| Nc1ncnc2c1nc(-c1ccccc1)n2-c1ccccc1 [SKF-97293] | 0 | 27 | 0 | 39 | 33 | 47 | 15 | 14 | 50 | 35 |
| Cc1cccc(NC(=O)Nc2ccc(Oc3ncnc4ccn(C)c34)cc2)c1 | 0 | 0 | 0 | 6 | 0 | 0 | 0 | 29 | 5 | 0 |
| Cl.NC(=O)c1cccc(Nc2nccc(Nc3ccc(Oc4c(Cl)cccc4Cl)c(Cl)c3)n2)c1 [GW659009] | 0 | 0 | 0 | 7 | 0 | 0 | 0 | 0 | 0 | 30 |
| CC(=O)N1CCN(c2ccc(Nc3nccc(-c4sc(C(C)C)nc4-c4cccc(NS(=O)(=O)c5cccc(Cl)c5)c4)n3)cn2)CC1 [GSK1660437] | 0 | 0 | 0 | 0 | 12 | 0 | 1 | 0 | 23 | 99.2 |
| CNC(=O)c1ccccc1Nc1nc(Nc2ccc(N3CCOCC3)cc2)ncc1Cl.Cl [GSK1576028] | 0 | 95.2 | 92.6 | 95.5 | 96.8 | 0 | 88 | 87 | 87 | 74 |
| Oc1cc(Nc2ccnc3cc(I)ccc23)ccc1F [GW552771] | 0 | 0 | 0 | 0 | 5 | 20 | 0 | 0 | 11 | 34 |
| CC(C)(C)c1ccc2nccc(Nc3cccc(O)c3)c2c1 [GW856795] | 0 | 9 | 2 | 27 | 21 | 22 | 46 | 44 | 49 | 0 |
| CN(c1ccc(NC(=O)Nc2cc(C(F)(F)F)ccc2F)cc1)c1ccnc(Nc2ccc(S(N)(=O)=O)cc2)n1 [GW809893] | 0 | 7 | 22 | 2 | 1 | 18 | 0 | 19 | 51 | 67 |
| Cc1cccc(Nc2nc(N[C@H]3CCNC3)ncc2C(N)=O)c1.Cl [GSK2197149] | 0 | 0 | 19 | 0 | 4 | 0 | 31 | 31 | 85 | 66 |
| O=C(Nc1ccccc1F)NC1CCN(c2ccnc(Nc3ccc(F)cc3)n2)CC1 [GSK1379800] | 0 | 0 | 0 | 0 | 2 | 0 | 0 | 0 | 0 | 4 |

| SMILES | %Inh (MAPKAPK5) [%] | %Inh (MARK1) [%] | %Inh (MARK2) [%] | %Inh (MARK3) [%] | %Inh (MARK4) [%] | %Inh (MAST1) [%] | %Inh (MEK1) [%] | %Inh (MEK2) [%] | %Inh (MEK3) [%] | %Inh (MEK4) [%] |
| --- | --- | --- | --- | --- | --- | --- | --- | --- | --- | --- |
| Cn1cc(-c2ccc3c(c2)CCN3C(=O)Cc2cccc(Cl)c2)c2c(N)ncnc21 [GSK2606590] | 0 | 2 | 2 | 3 | 11 | 0 | 19 | 0 | 0 | 33 |
| CN(C)Cc1ccc(-c2ccc3c(Nc4ccc(Oc5ccccn5)cc4)ccnc3c2)o1 [GW567148] | 0 | 2 | 0 | 0 | 13 | 11 | 94.7 | 96.8 | 0 | 26 |
| COc1ccc(CNC(=O)NC2CCN(c3ccnc(Nc4ccc(F)cc4)n3)CC2)cc1 [GSK1379788] | 0 | 0 | 0 | 0 | 0 | 3 | 0 | 9 | 0 | 45 |
| COc1ccc(Nc2nccc(NCCNC(=O)c3cc4ccccc4s3)n2)cc1 [GSK1379896] | 0 | 0 | 0 | 4 | 0 | 0 | 0 | 0 | 0 | 16 |
| c1ccc(-c2n[nH]cc2Nc2ccnc3ccccc23)nc1 [GW694077] | 0 | 0 | 0 | 0 | 1 | 3 | 0 | 0 | 92.5 | 92.8 |
| Cc1ccc(S(=O)(=O)Nc2ccc(Nc3nccc(Nc4cccc5[nH]ncc45)n3)cc2)cc1 [GSK581271] | 0 | 0 | 0 | 0 | 7 | 7 | 0 | 0 | 0 | 10 |
| CCS(=O)(=O)c1ccc(OC)c(Nc2nccc(-c3c(-c4cccc(NC(=O)c5c(F)cccc5F)c4)nn4ncccc34)n2)c1 [GSK326180] | 0 | 6 | 22 | 0 | 9 | 0 | 31 | 18 | 2 | 25 |
| COc1cc(Nc2nccc(N3CCC(NC(=O)c4cc5ccccc5s4)C3)n2)cc(OC)c1OC (centres unmarked) [GSK1379760] | 1 | 7 | 12 | 0 | 22 | 1 | 7 | 0 | 3 | 0 |
| CC(=O)Nc1nc2cnc(Nc3cc(NC(=O)c4cccc(C5(C#N)CC5)c4Cl)ccc3C)nc2s1 | 0 | 1 | 19 | 0 | 10 | 23 | 0 | 0 | 0 | 5 |
| Cl.c1ccc(-c2ccc3c(Nc4ccc5[nH]ncc5c4)ccnc3c2)nc1 [GW440137] | 0 | 0 | 0 | 0 | 15 | 0 | 0 | 5 | 0 | 0 |
| Cc1ccc(F)c(C(=O)Nc2cccc(-c3nn4ccccc4c3-c3ccnc(Nc4cccc(F)c4)n3)c2)c1F [GSK361061] | 0 | 0 | 14 | 0 | 14 | 0 | 3 | 0 | 0 | 37 |
| Fc1ccc(-c2ncn(C3CCNCC3)c2-c2ccnc(Oc3ccc(-c4ccccc4)cc3)n2)cc1 [SB-245391] | 0 | 25 | 23 | 23 | 25 | 36 | 15 | 19 | 18 | 15 |
| COc1ccc(Nc2nccc(N3CCC(NC(=O)Nc4cccc(OC)c4)C3)n2)cc1 (centres unmarked) [GSK1379742] | 0 | 0 | 0 | 0 | 0 | 23 | 0 | 0 | 0 | 24 |
| O=C(Nc1cccc(Oc2ccc3nc(NC(=O)C4CC4)cn3n2)c1)c1ccccc1C(F)(F)F | 0 | 0 | 6 | 21 | 12 | 0 | 69 | 82 | 17 | 0 |
| O=C(NC1CCN(c2ccnc(Nc3ccc(F)cc3)n2)C1)c1cc2ccccc2s1 (centres unmarked) [GSK1379716] | 0 | 0 | 0 | 0 | 10 | 0 | 0 | 4 | 0 | 20 |
| NCCCC(NC(=O)c1cc(Br)c(-c2ccnc3[nH]ccc23)s1)c1ccccc1.O=C(O)C(F)(F)F.O=C(O)C(F)(F)F (centres unmarked) [GSK1287544] | 0 | 0 | 2 | 20 | 4 | 0 | 0 | 0 | 71 | 50 |
